This is an account of results in PubChem BioAssay (NCATS).

Assay [1] has as its system NIH3T3. As to the kind of experiment: Cytotoxic Profiling of Annotated Libraries Using Quantitative High-Throughput Screening (AID 1296008). Also: nearly all actives have a fitted effect of over 60% in size. The settings on record: Five cell lines viability, CellTiter-Glo ATP luminescence, 48-72 h; max response: stronger effect = lower value. Put shortly:
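Compounds were pin-transferred onto cells and incubated 48 or 72 hr at 37 degree Celsius, 95% humidity. CellTiter-Glo was added, plates sat 10 min at room temperature, then ATP-coupled luminescence was imaged as the viability read-out.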

Assay [2] relates to HACAT. The assay can be described thus: qHTS assay to identify novel small-molecules to repurpose for Merkel cell carcinoma treatment (AID 1296009). Also: nearly all actives have a fitted effect of over 60% in size. Also: potency is read from the fitted curve at half-maximal effect. The settings on record: MCC and control cell lines, CellTiter-Glo viability, 72 h; at 44.8 µM (top of the series) unless noted. In outline: (§1)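 qHTS format: cells treated with library compounds in DMSO across 8 (NPC) or 11 (MIPE) concentrations. Readout after 72 hr at 37 degree celsius was CellTiter-Glo luminescence.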
On the technique in general: In qHTS, concentration-response curves come from the screen itself.

Assay [3] has as its system MCC-13. Described as above. The settings on record: MCC and control cell lines, CellTiter-Glo viability, 72 h; series mostly up to 46 µM. Put shortly: as §1
In general terms: Cellular ATP, detected with luciferase, serves as a proxy for viable cell number.

The subject of assay [4] is MCC-26. The description is as above. Conditions: MCC and control cell lines, CellTiter-Glo viability, 72 h; series mostly up to 46 µM. Put shortly:
as §1

The test system of assay [5] is MKL-1. The description is as above. Conditions: MCC and control cell lines, CellTiter-Glo viability, 72 h; series mostly up to 46 µM. In outline:
as §1

The subject of assay [6] is MKL-2. The assay is described as above. The settings on record: MCC and control cell lines, CellTiter-Glo viability, 72 h; series mostly up to 46 µM. In outline: as §1
Assay [7] concerns NIH3T3. Described as above. The settings on record: MCC and control cell lines, CellTiter-Glo viability, 72 h; at 44.8 µM (top of the series) unless noted. In outline:
as §1

The subject of assay [8] is UISO. Described as above. Conditions: MCC and control cell lines, CellTiter-Glo viability, 72 h; series mostly up to 46 µM. In outline: as §1
In assay [9] the test system is WaGa. Described as above. Conditions: MCC and control cell lines, CellTiter-Glo viability, 72 h; series mostly up to 46 µM. Put shortly: as §1
For assay [10], the system named is C33A. The assay can be described thus: Primary qHTS to identify gynecologic anti-cancer compounds using libraries of approved drugs and bioactive compounds (AID 1345084). Also: nearly all actives have a fitted effect of over 55% in size. Also: potency is read from the fitted curve at half-maximal effect. The settings on record: Gynecologic cancer cell panel viability, ATPlite luminescence, 48 h; series mostly up to 57.5 µM. In outline:
(§2)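 Cells, 1,000 per well, were allowed to settle for 16 h at 37 C before compound addition. Five concentrations were tested for 48 h, and viability was read by ATPlite luminescence after 15 min at room temperature.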

Assay [11] relates to CAOV3. Described as above. Conditions: Gynecologic cancer cell panel viability, ATPlite luminescence, 48 h; series mostly up to 57.5 µM. In outline:
as §2

Assay [12] deals with CASKI. Described as above. Conditions: Gynecologic cancer cell panel viability, ATPlite luminescence, 48 h; series mostly up to 57.5 µM. In outline: as §2
Assay [13] deals with Es-2. Described as above. The settings on record: Gynecologic cancer cell panel viability, ATPlite luminescence, 48 h; series mostly up to 57.5 µM. In outline: as §2
Assay [14] relates to HeLa. The description is as above. Conditions: Gynecologic cancer cell panel viability, ATPlite luminescence, 48 h; series mostly up to 57.5 µM. Put shortly: as §2
The subject of assay [15] is Hek293T. Described as above. Conditions: Gynecologic cancer cell panel viability, ATPlite luminescence, 48 h, control line for the selectivity index; series mostly up to 57.5 µM. Put shortly:
as §2

Assay [16] relates to JEG-3. Described as above. The settings on record: Gynecologic cancer cell panel viability, ATPlite luminescence, 48 h; series mostly up to 57.5 µM. In outline:
as §2

For assay [17], the system named is OV90. The description is as above. The settings on record: Gynecologic cancer cell panel viability, ATPlite luminescence, 48 h; series mostly up to 57.5 µM. In outline: as §2
Assay [18] deals with PA-1. The assay is described as above. Conditions: Gynecologic cancer cell panel viability, ATPlite luminescence, 48 h; series mostly up to 57.5 µM. In outline:
as §2

Assay [19] relates to SKOV3. The description is as above. Conditions: Gynecologic cancer cell panel viability, ATPlite luminescence, 48 h; series mostly up to 57.5 µM. In outline: as §2
The test system of assay [20] is HEK293T. The assay can be described thus: qHTS assay to identify novel small-molecules to repurpose for Merkel cell carcinoma treatment (AID 1296009). Also: nearly all actives have a fitted effect of over 60% in size. Also: potency is read from the fitted curve at half-maximal effect. Conditions: MCC and control cell lines, CellTiter-Glo viability, 72 h; at 44.8 µM (top of the series). In outline: as §1

Where “and” joins values, the source holds several entries; their conditions need not be identical. Equal values may be shown once. Records with an inconclusive call do not appear. Some compounds were tested as several samples or in several runs, with calls that do not always agree. Calls of active or inactive are those of the source. Calls follow the shape of the dose curve; as a rule, active = well fitted curve in the direction sought with a large enough effect; inconclusive = small, poorly fitted or top-dose-only effect, or another doubt; inactive = no such curve, though single readings can be large; an effect the other way counts as inactive or inconclusive.
% is scaled to controls: 0 for no effect and ±100 for the full control effect.

With `CNC[C@H](O)c1cccc(O)c1`, the max response in assay [1] was 3.51% (inactive). In addition, the compound was called inactive in assay [1], in assay [2] and in assay [7]. Besides, the Potency entry in assay [3], in assay [4], in assay [5], in assay [6], in [8] and in assay [9] was “inactive” each time. Moreover, the Potency entry in assay [10], in assay [11], in [12], in [13], in assay [14] and in [15] was “inactive” in each case. Also, the Potency entry in assay [16], in [17], in assay [18] and in assay [19] was “inactive” throughout.

On to `CN1CCN(CCCN2c3ccccc3Sc3ccc(C(F)(F)F)cc32)CC1`, for which, in assay [1], the max response is -0.173% (inactive). The result in assay [2] and in assay [20] was inactive. Moreover, the Potency entry in assay [3], in assay [4], in assay [5], in assay [8], in [9] and in [10] was “inactive” in each case. For the same compound, the Potency entry in assay [14] and in [16] was “inactive” each time. The Potency in [6] is 10.6 µM (active) and inactive; in assay [17] it was 11.2 µM (active); in [19] it was 14.1 µM (active).

With `Nc1nc2ccc(OC(F)(F)F)cc2s1`, the max response in [1] was -3.98% (inactive). The compound was classed as inactive in assay [2]. Besides, the Potency entry in assay [3], in assay [4], in assay [5], in assay [6], in assay [8] and in [9] was “inactive” each time. Besides, the Potency entry in [10], in [11], in assay [12], in assay [13], in assay [16] and in assay [17] was “inactive” each time. In addition, in assay [19], the Potency result was “inactive”.

In the case of `CCn1c(-c2nonc2N)nc2c(C#CC(C)(C)O)ncc(OC[C@H]3CCCNC3)c21`, the compound was called inactive in [1], in [2] and in assay [7]. The Potency result in [3], in [4], in assay [5], in [6], in assay [8] and in assay [9] was “inactive” throughout.

Regarding `c1ccc([C@H]2CN3CCSC3=N2)cc1`, the max response in assay [1] is 1.43% (inactive) and 2.53% (inactive). Also, the result in assay [2] and in assay [20] was inactive. In addition, the Potency entry in assay [3], in assay [5], in assay [6], in [8], in assay [9] and in assay [10] was “inactive” throughout. Besides, the Potency entry in assay [12], in assay [13], in assay [14], in [15], in assay [16] and in assay [17] was “inactive” throughout. The Potency entry in [18] and in assay [19] was “inactive” in each case.

With `O=C(O)CCc1ccc(NCc2cccc(Oc3ccccc3)c2)cc1`, the result in assay [1], in [2] and in assay [20] was inactive. Also, the Potency entry in [4], in assay [10], in assay [12] and in [16] was “inactive” in each case. Also, the activity change, negative = cytotoxicity in assay [5] was -1.7% [at 0.00266 µM] (inactive).

On to `Cc1ccccc1C(C(=O)NC1CCCC1)N(C(=O)Cn1cnc2ccccc21)c1cccc(F)c1` (stereo not drawn), for which the result in assay [1], in assay [2] and in [7] was inactive. Besides, the Potency entry in assay [3], in assay [4], in assay [5], in [6], in [8] and in assay [9] was “inactive” in each case.

Regarding `COc1c(Cl)cc2c([nH]c3cnccc32)c1NC(=O)c1cccnc1C`, the max response in [1] is -6% (inactive) and -16.3% (inactive). For the same compound, the call in assay [2] was inactive. Further, the Potency entry in [3], in [4], in assay [5], in assay [6], in [8] and in assay [9] was “inactive” each time. The Potency entry in assay [10], in assay [12], in assay [13], in [14], in [15] and in [16] was “inactive” each time. Further, the Potency result in assay [17] and in [18] was “inactive” throughout.
